Compound activity from PubChem BioAssay.
Mcl1 Noxa PPI: disrupts binding of human Mcl-1 to Noxa peptide; Q07820; TR-FRET Mcl-1/Noxa peptide binding, 2 h; inhibition, % at 21.7 µM; 1.5% of 220,000 active; AID 1022;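 active = compounds that cut the protein-peptide binding signal by more than 50% relative to plate controls in a single-dose test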;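 also: His-tagged Mcl-1 with rhodamine Noxa BH3 peptide and terbium anti-His antibody; 0% = Mcl-1 plus Noxa peptide wells and 100% = peptide-only wells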
Target sequence (Q07820 whole entry, looked up): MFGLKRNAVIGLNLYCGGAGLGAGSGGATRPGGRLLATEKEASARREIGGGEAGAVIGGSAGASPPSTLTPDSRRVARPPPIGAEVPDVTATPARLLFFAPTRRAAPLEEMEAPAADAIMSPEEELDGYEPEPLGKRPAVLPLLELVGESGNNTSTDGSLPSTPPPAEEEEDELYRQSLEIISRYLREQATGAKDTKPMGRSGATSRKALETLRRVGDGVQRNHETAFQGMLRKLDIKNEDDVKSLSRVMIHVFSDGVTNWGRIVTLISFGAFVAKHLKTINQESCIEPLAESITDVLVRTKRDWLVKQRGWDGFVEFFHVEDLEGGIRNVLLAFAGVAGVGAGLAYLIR
Mcl1 Bid PPI: disrupts binding of human Mcl-1 to Bid peptide | Q07820 | TR-FRET Mcl-1/Bid-Dy647 peptide binding, 1536-well | inhibition, % at 21.7 µM | 0.97% of 220,000 active | AID 1021;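 active = compounds that cut the binding signal by more than half at the single screening dose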;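 also: His-tagged Mcl-1 with europium anti-His antibody binding Bid BH3 peptide; 0% = Mcl-1 plus peptide wells and 100% = peptide-only wells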
BCLXL inh: Bcl-xL (human) inhibition. Q07817. GST-Bcl-xL / FITC-Bim BH3 peptide fluorescence polarization. inhibition, % at 10.9 µM. 0.7% of 320,000 active. AID 2129;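 active = inhibition above the mean of all tested compounds plus 3 SD, cutoff set per campaign, cut at about 30% in these data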;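 also: 0% = DMSO wells and 100% = unlabeled Bim-BH3 peptide competitor; inhibitors lower millipolarization by displacing the labeled peptide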
Target sequence (Q07817 whole entry, looked up): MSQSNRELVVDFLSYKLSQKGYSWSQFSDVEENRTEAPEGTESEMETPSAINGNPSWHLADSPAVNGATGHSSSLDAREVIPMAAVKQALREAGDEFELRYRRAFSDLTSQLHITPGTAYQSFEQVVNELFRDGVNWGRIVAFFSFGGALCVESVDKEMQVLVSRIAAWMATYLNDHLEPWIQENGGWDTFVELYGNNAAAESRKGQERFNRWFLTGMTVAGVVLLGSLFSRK
GLD-1 RNA inh: GLD-1-TGE RNA interaction inhibition (C. elegans). Q17339. purified GLD-1 + fluorescein TGE RNA, fluorescence polarization. 0.44% of 320,000 active. AID 2280. inhibition, % at 5.96 µM;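 active = percent inhibition above a per-plate cutoff, the plate mean of test compounds plus 3 SD, cut at about 30% in these data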;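 also: 0% = DMSO wells with GLD-1 and probe and 100% = wells lacking GLD-1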
MCL1 BIM primary: inhibitors of human MCL1 binding to BIM-BH3 peptide; Q07820; GST-MCL1 / FITC-Bim-BH3 fluorescence polarization; inhibition, % at 10.9 µM; 0.68% of 320,000 active; AID 2057;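 active = inhibition above the mean inhibition of all tested compounds plus 3 SD, set per campaign, cut at about 40% in these data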;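 also: 0% = DMSO wells and 100% = unlabeled Bim-BH3 peptide control; higher means more loss of mP so more displacement of Bim peptide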
Mcl-1 Bim block: disrupts Bim peptide binding to human Mcl-1. Q07820. Bead-based flow cytometry, Bim peptide-Mcl-1 binding. inhibition, % at 10 µM. 0.1% of 190,000 active. AID 1009; in the data active = inhibition above about 40%;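 also: 0% = no compound tracer wells and 100% = peptide blocker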
An asterisk follows results filed as active; / = no result given; ! = not active in a repeat. A selection: hits, their analogues and other compounds. The true share with any hit is near 2.3%.

SMILES	Mcl1 Noxa PPI	Mcl1 Bid PPI	BCLXL inh	GLD-1 RNA inh	MCL1 BIM primary	Mcl-1 Bim block
C=CC(c1ccccc1)C(C(=O)c1ccccc1)N(C)C (stereo unspecified)	-9	82*	/	/	/	-1
CC(C)C[C@H](NC(=O)C1CCN(S(=O)(=O)c2ccccc2)CC1)C(=O)NCc1ccncc1	/	/	2	-4	4	/
O=C1COc2ccc(N3C(=O)c4ccccc4C3=O)cc2N1	11	-31	5	-7	-6	-1
CN(C)c1ccc(NC(=O)Cn2ncn3c(cc4ccccc43)c2=O)cc1	76*	-49	4	0	2	0
N[C@@H](Cc1cc(I)c(Oc2cc(I)c(O)c(I)c2)c(I)c1)C(=O)O	/	/	8	0	-14	/
CCOc1cc(CNc2ccc3[nH]c(=O)[nH]c3c2)ccc1OCC(=O)NC(C)(C)C	44	-11	25	6	22	3
CC(=O)N1CCc2cc(S(=O)(=O)CCC(=O)N(C)c3cc(C)ccc3C)ccc21	/	/	9	2	4	/
CC#CC(=O)N1CCCC(Cc2cccc(OC)c2)(C(=O)OCC)C1 (stereo unspecified)	/	/	2	7	5	/
COc1ccc(OC)c(-c2nc(C(N)=O)c3[nH]c(=O)n(-c4ccc(F)cc4)c3n2)c1	67*	66*	3	4	-2	1
COc1cc(/C=C2\SC(=Nc3ccccc3)N(CCc3c[nH]c4ccccc34)C2=O)ccc1OC(C)C(=O)O (stereo unspecified)	51*	-6	8	5	10	0
Cc1cnc(C(=O)OCC(=O)Nc2ccc(Br)c(C)c2)cn1	/	/	7	0	8	/
CCN(CC)C(=O)CN1CCN(c2ncccn2)CC1	0	56*	2	3	3	-6
Cc1nnc(Sc2cc(NCCO)c([N+](=O)[O-])c3nonc23)s1	77*	-89	/	/	/	5
C/C=C/C=C/C(=O)N1CC[C@]23c4ccccc4N[C@H]4N(C)c5cccc6c5[C@]42CCN([C@H]6C2OC2(C)C)[C@H]13 (stereo partly specified)	64*	-109	3	4	4	/
Cc1ccc(C2NC(=O)NC(O)(C(F)(F)F)C2C(=O)c2ccccc2)o1 (stereo unspecified)	-14	-6	0	-3	5	13
Cc1n[nH]c(=S)n(NC(=O)/C=C/C(=O)Nn2c(=S)[nH]nc(C)c2=O)c1=O	87*	-43	/	/	/	-3
Cc1nn(Cc2ccccc2)c(C)c1NC(=O)CSc1nc2c(c(C(F)(F)F)n1)CCc1ccccc1-2	-15	64*	2	6	-8	3
COc1ccc2[nH]c3c(=O)n(Cc4ccc(C(=O)N5CCCCCC5)cc4)c(=S)[nH]c3c2c1	60*	-10	-13	4	-3	-3
O=C(Nc1ccc2nc(-c3ccc4nc[nH]c4c3)[nH]c2c1)c1cccs1	79*	-6	8	4	9	21
COc1ccc(CN2C(=O)Cc3c2nc(N)c2c(N)nc(N4CCOCC4)c(C#N)c32)cc1	36	-107	38*	12	47*	/
Cn1c(C2CCCCC2)nc2cc(N)ccc21	/	/	12	9	10	/
O=C(CC1OC(=O)c2ccccc21)Nc1cccc(S(=O)(=O)N2CCCCCC2)c1 (stereo unspecified)	/	/	-1	0	-2	/
Cc1cccc(N(CC(=O)Nc2c(C)n(C)n(-c3ccccc3)c2=O)S(C)(=O)=O)c1	4	99*	7	2	2	-2
O=C1NC(=Nc2ccccc2)S/C1=C\C=C\c1ccco1	112*	42	1	-11	-16	-6
CC(C)=CCc1cc(-c2oc3cc(O)cc(O)c3c(=O)c2O)ccc1O	/	/	3	4	1	/
SMILES	Mcl1 Noxa PPI	Mcl1 Bid PPI	BCLXL inh	GLD-1 RNA inh	MCL1 BIM primary	Mcl-1 Bim block
CCC(C)c1ccccc1NC(=O)C(C)NCCN(C)C (stereo unspecified)	23	60*	-3	1	-5	/
Cc1c(Br)cc(C(=O)O)c(C)c1C	20	12	3	7	8	0
CC1CCCCC12NC(=O)N(Cn1nnc3ccccc3c1=O)C2=O (stereo unspecified)	-5	-13	0	31*	-1	-7
CCC(=O)N(CC)C1=C(O)c2ccccc2C(=O)C1=O	85*	-11	9	5	9	2
Nc1cc(N)c(OCC(F)(F)F)cc1OCC(F)(F)F	13	-45	39*	30	29	0
Cc1cc(OCC(=O)NCCCN2CCOCC2)c2c(C)c(C)c(=O)oc2c1	/	/	7	4	1	/
CC(C)C1COS(=O)(=O)NC1CC(=O)SC(C)(C)C (stereo unspecified)	/	/	6	2	17	/
Cn1c(=S)[nH]c2scc(-c3cccs3)c2c1=O	64*	-47	/	/	/	0
O=C(c1ccccc1)c1cc(Cl)ccc1N1C(=O)C=CC1=O	32	51*	/	/	/	4
Cc1ccc(-n2nnnc2-c2cccs2)cc1[N+](=O)[O-]	/	/	0	3	2	/
COc1ccccc1/C=C/C(=O)N1CCN(S(=O)(=O)c2cc(C)ccc2C)CC1	/	/	8	4	6	/
Cc1ccc(-n2c3c(c(=O)[nH]c2=O)C(NS(=O)(=O)c2ccc(Cl)cc2)(C(F)(F)F)C(=O)N3)cc1 (stereo unspecified)	54*	-55	8	3	3	-5
O/N=C1/CCCSc2ccccc21	86*	2	6	10	9	-2
O=C(N/N=C/c1ccccn1)c1ccc(NC(=O)c2cccc([N+](=O)[O-])c2)cc1	17	-21	1	-3	1	0
Cc1cc(NC(=O)CN2CCN(C)CC2)no1	17	32	0	3	-3	1
O=C(CSc1nc(O)cc(=O)n1-c1ccc(Cl)c(Cl)c1)Nc1ccc(Cl)cc1Cl	/	/	-9	-16	-10	/
CCOC(=O)N1CCN(CC(=O)Nc2nnc(C(F)(F)F)s2)CC1	/	/	0	9	2	/
CC(CNC(=O)CCC(=O)N1CCOc2ccccc21)c1ccccc1 (stereo unspecified)	/	/	-1	2	-6	/
O=c1c2ccccc2sn1-c1cc(S(=O)(=O)N2CCOCC2)ccc1N1CCOCC1	75*	-27	-5	3	13	-8
Cc1cccc(N=C2NC(=O)/C(=C/C=C/c3ccco3)S2)c1C	114*	92*	9	0	21	7
CCOc1ccc(C2C3=C(CCCC3=O)Nc3ccc4ncccc4c32)cc1 (stereo unspecified)	-3	-67	1	7	2	/
Cc1cccc(Cn2c(N3CCc4ccccc4C3)nc3c2c(=O)[nH]c(=O)n3C)c1	63*	1	0	6	0	1
O=C(NC1CCSc2ccccc21)c1cccc([N+](=O)[O-])c1 (stereo unspecified)	/	/	6	4	4	/
Brc1ccc(Nc2nc3ccccc3n3nnnc23)cc1	17	-18	12	3	17	-6
O=S(=O)(c1ccc(Oc2ccc(-c3nnco3)cc2)nc1)N1CCC(Cc2ccccc2)CC1	-75	59*	0	1	-5	-1
CCOc1cc(/C=N/Nc2nn3cnnc3c3ccccc23)ccc1O	56*	-72	11	-4	12	/
COc1nc(C)nc(NC(=O)NS(=O)(=O)c2ccc(C)cc2)n1	65*	-12	5	6	-4	-5
COc1cc(C(=O)OCn2nnc3ccccc3c2=O)cc(OC)c1OC	15	62*	6	3	6	0
COc1ccc(-c2cccc(NC(=O)c3cccs3)c2)nn1	/	/	1	3	-11	/
